Assay results reported in the supplement of paper PMC10338343.
± gives the standard deviation.

System: MILI (PIWIL2) piRISC loaded with L1MC piRNA (26 nt)
Experiment: pre-steady-state target cleavage rate (min^-1); guide: L1MC piRNA 5'p-UAACUAAAUACUAUGCAAGCUGUAGG; MIWI and MILI are mouse PIWI proteins and EfPiwi is from a freshwater sponge; tags in brackets are library labels; higher = faster piRNA-guided slicing of the target
Summary of the method: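 The pre-steady-state cleavage rate was calculated from a burst-and-steady-state fit. Data came from Cleave-'n-Seq, in which […] transcribed, DNA-blocked target RNA library was mixed with 1 nM active affinity-purified piRISC carrying one synthetic guide, with or without 500 nM GTSF1 partner protein, in HEPES–potassium acetate buffer at 33 °C for 0–8 or 0–960 min. Uncleaved targets were sequenced and normalised to depth and to weakly complementary targets, three trials were pooled, and k3 was capped at 0.0001 min^-1.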

[1] = auxiliary factor: 500 nM mouse GTSF1
[2] = auxiliary factor: none (no GTSF1)
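Further: 1 nM active piRISC with 0.1 nM target library at 33 °C single turnover.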

Sequence: UCCUGGAUGUCGAUGCAUAGUAUUUGGUUA
- pre-steady-state target cleavage rate [1]: 0.0838 ± 0.016
- pre-steady-state target cleavage rate [2]: 0.00614 ± 0.0029

Sequence: UCCUGGUACUGCUUGGAUAGUAUUUAGUUA
- pre-steady-state target cleavage rate [1]: 0.179 ± 0.029
- pre-steady-state target cleavage rate [2]: 0.00767 ± 0.0042

Sequence: UCCUGGUACAGCUUGCAUAGUAUUUAAUUA
- pre-steady-state target cleavage rate [1]: 0.0793 ± 0.022
- pre-steady-state target cleavage rate [2]: 0.00528 ± 0.0035

Sequence: UCCUGGAUGUGCUUGCAAGUAUUUAGUUA
- pre-steady-state target cleavage rate [1]: 0.00781 ± 0.0036
- pre-steady-state target cleavage rate [2]: 0.00503 ± 0.0024

Sequence: UCCUGGAUGUGGUUGCUUAGUAUUUAGUUA
- pre-steady-state target cleavage rate [1]: 0.107 ± 0.02
- pre-steady-state target cleavage rate [2]: 0.0132 ± 0.0037

Sequence: UCCUGGAUGUCGAACCAUAGUAUAUAGUAA
- pre-steady-state target cleavage rate [1]: < 0.0001
- pre-steady-state target cleavage rate [2]: < 0.0001

Sequence: UCCUGGUACAGCUAGCAUAGUAUUUAGUUA
- pre-steady-state target cleavage rate [1]: 0.259 ± 0.017
- pre-steady-state target cleavage rate [2]: 0.00964 ± 0.0026

Sequence: UCCUGGAACAGCUUGCAUAGUAUUUAGGUUA
- pre-steady-state target cleavage rate [1]: 0.23 ± 0.041
- pre-steady-state target cleavage rate [2]: 0.00413 ± 0.0032

Sequence: UCCUGGAUGUCCUUGCAUCGUAUUUAGUUA
- pre-steady-state target cleavage rate [1]: 0.0423 ± 0.015
- pre-steady-state target cleavage rate [2]: 0.00482 ± 0.0021

Sequence: UCCUGGAUCAGCUUGCUAGUAUUUAGUUA
- pre-steady-state target cleavage rate [1]: 0.0105 ± 0.0043
- pre-steady-state target cleavage rate [2]: 0.00365 ± 0.0022

Sequence: UCCUGGAUGUCCUUGAAUAGUAUUUAGUUA
- pre-steady-state target cleavage rate [1]: 0.122 ± 0.023
- pre-steady-state target cleavage rate [2]: 0.011 ± 0.0029

Sequence: UCCUGGAUGUCGAUGCAUAGUGAUUUAGUUA
- pre-steady-state target cleavage rate [1]: 0.00445 ± 0.0044
- pre-steady-state target cleavage rate [2]: 0.00429 ± 0.0023

Sequence: UCCUGGAUGUCGUUGCAAAGUAUAUAGUUA
- pre-steady-state target cleavage rate [1]: 0.0166 ± 0.0054
- pre-steady-state target cleavage rate [2]: 0.00471 ± 0.0027

Sequence: UCCUGGAUGAGGUUGCAUAGUAUAUAGUUA
- pre-steady-state target cleavage rate [1]: 0.163 ± 0.04
- pre-steady-state target cleavage rate [2]: 0.00623 ± 0.0021

Sequence: UCCUGGAUGUCCUAGCAUAGUAAUUAGUUA
- pre-steady-state target cleavage rate [1]: 0.0282 ± 0.01
- pre-steady-state target cleavage rate [2]: 0.00305 ± 0.0025

Sequence: UCCUGGAUCACCUUGCUUAGUAUUUAGUUA
- pre-steady-state target cleavage rate [1]: 0.176 ± 0.025
- pre-steady-state target cleavage rate [2]: 0.008 ± 0.0023

Sequence: UCCUGGAUGUCGAUGCAUAGUACUUUAGUUA
- pre-steady-state target cleavage rate [1]: 0.0153 ± 0.0039
- pre-steady-state target cleavage rate [2]: 0.00479 ± 0.0029

Sequence: UCCUGGUACAGCUUGCAUAGUUAUUUAGUUA
- pre-steady-state target cleavage rate [1]: 0.0143 ± 0.0076
- pre-steady-state target cleavage rate [2]: 0.00549 ± 0.0044

Sequence: UCCUGGAUGUGCUUGGUUAGUAUUUAGUAA
- pre-steady-state target cleavage rate [1]: 0.149 ± 0.026
- pre-steady-state target cleavage rate [2]: 0.0127 ± 0.003

Sequence: UCCUGGAUGUGCUUGCAAAGUAUUUAGUAA
- pre-steady-state target cleavage rate [1]: 0.033 ± 0.0074
- pre-steady-state target cleavage rate [2]: 0.00287 ± 0.0025

Sequence: UCCUGGAUGUCGUUGCAUAGUAUUUGGUUA
- pre-steady-state target cleavage rate [1]: 0.145 ± 0.031
- pre-steady-state target cleavage rate [2]: 0.00722 ± 0.003

Sequence: UCCUGGAUGAGCUUGCUUAGUAUAUAGUUA
- pre-steady-state target cleavage rate [1]: 0.103 ± 0.02
- pre-steady-state target cleavage rate [2]: 0.00937 ± 0.0029

Sequence: UCCUGGUACAGCUUCGUUAGUAUUUAGUAA
- pre-steady-state target cleavage rate [1]: 0.165 ± 0.04
- pre-steady-state target cleavage rate [2]: 0.00388 ± 0.0027

Sequence: UCCUGGAUGUCGUUUCAUAGUAUUUAGUUA
- pre-steady-state target cleavage rate [1]: 0.0434 ± 0.0083
- pre-steady-state target cleavage rate [2]: 0.00464 ± 0.0023

Sequence: UCCUGGAUGUCGAUGCAUAGUAUUAUAGUUA
- pre-steady-state target cleavage rate [1]: 0.123 ± 0.021
- pre-steady-state target cleavage rate [2]: 0.00538 ± 0.0026

Sequence: UCCUGGAUGUCCUUGGUUAGUAUUUAGUUA
- pre-steady-state target cleavage rate [1]: 0.0867 ± 0.022
- pre-steady-state target cleavage rate [2]: 0.00681 ± 0.0022

Sequence: UCCUGCUACAGCUUGCAUUGAAUUUAGUUA
- pre-steady-state target cleavage rate [1]: 0.0223 ± 0.0052
- pre-steady-state target cleavage rate [2]: 0.00353 ± 0.0025

Sequence: UCCUGGAUCAGCUAGCAUAGUAUUUUGUUA
- pre-steady-state target cleavage rate [1]: 0.19 ± 0.021
- pre-steady-state target cleavage rate [2]: 0.00333 ± 0.0023

Sequence: UCCUGGAUCAGCUUGGAUAGUAUAUAGUUA
- pre-steady-state target cleavage rate [1]: 0.124 ± 0.018
- pre-steady-state target cleavage rate [2]: 0.00459 ± 0.0024

Sequence: UCCUGGAUGUCGAUGCAUAGUAUUUACGUUA
- pre-steady-state target cleavage rate [1]: 0.158 ± 0.033
- pre-steady-state target cleavage rate [2]: 0.00337 ± 0.0029

Sequence: UCCUGGAUGUCGUUGCUUAGUAUUUAGUAA
- pre-steady-state target cleavage rate [1]: 0.0495 ± 0.02
- pre-steady-state target cleavage rate [2]: 0.00388 ± 0.0022

Sequence: UCCUGGAUGUCGUUGCAUAGUAUAUAGUUA
- pre-steady-state target cleavage rate [1]: 0.155 ± 0.028
- pre-steady-state target cleavage rate [2]: 0.00761 ± 0.0026

Sequence: UCCUGGAUGAGCUUUCAUAGUAUUUAGUUA
- pre-steady-state target cleavage rate [1]: 0.15 ± 0.018
- pre-steady-state target cleavage rate [2]: 0.00493 ± 0.0026

Sequence: UCCUGGAACAGCUUGCUAGUAUUUAGUUA
- pre-steady-state target cleavage rate [1]: 0.0161 ± 0.0069
- pre-steady-state target cleavage rate [2]: 0.00397 ± 0.0027

Sequence: UCCUGGAUGUGCUUGCAAAGUAAUUAGUUA
- pre-steady-state target cleavage rate [1]: 0.0171 ± 0.0056
- pre-steady-state target cleavage rate [2]: 0.00395 ± 0.0028

Sequence: UCCUGGAUCAGCUUGUAUAGUAUUUAGUUA
- pre-steady-state target cleavage rate [1]: 0.301 ± 0.015
- pre-steady-state target cleavage rate [2]: 0.0104 ± 0.0028

Sequence: UCCUCCUACAGCUUGAUAGUAUUUAGUUA
- pre-steady-state target cleavage rate [1]: 0.147 ± 0.014
- pre-steady-state target cleavage rate [2]: 0.00404 ± 0.0022

Sequence: UCCUGGAUGUCGUUGUAUAGUAUUUAGUUA
- pre-steady-state target cleavage rate [1]: 0.151 ± 0.017
- pre-steady-state target cleavage rate [2]: 0.0105 ± 0.0023

Sequence: UCCUGGAUGUCGAAGCAUAGUAUUUAAGUUA
- pre-steady-state target cleavage rate [1]: 0.064 ± 0.0095
- pre-steady-state target cleavage rate [2]: 0.00425 ± 0.0022

Sequence: UCCUGGUACAGCUUGCAUAGAUAUUUAGUUA
- pre-steady-state target cleavage rate [1]: 0.0243 ± 0.011
- pre-steady-state target cleavage rate [2]: 0.00568 ± 0.0026

Sequence: UCCUGGAUGUCGUUGCUUAGUAUAUAGUUA
- pre-steady-state target cleavage rate [1]: 0.0611 ± 0.014
- pre-steady-state target cleavage rate [2]: 0.0122 ± 0.0029

Sequence: UCCUGGAUGUCGAAGGCAUAGUAUUUAGUUA
- pre-steady-state target cleavage rate [1]: 0.0371 ± 0.0065
- pre-steady-state target cleavage rate [2]: 0.00443 ± 0.0024

Sequence: UCCUGGAUGUCGUUGCAUAGUAUUUGAGUUA
- pre-steady-state target cleavage rate [1]: 0.145 ± 0.034
- pre-steady-state target cleavage rate [2]: 0.00339 ± 0.0032

Sequence: UCCUGGAUGUCGUUGGCAUAGUAUUUAGUUA
- pre-steady-state target cleavage rate [1]: 0.0621 ± 0.015
- pre-steady-state target cleavage rate [2]: 0.0049 ± 0.003

Sequence: UCCUGGAACAGCUUGGAUAGUAUUUAGUUA
- pre-steady-state target cleavage rate [1]: 0.27 ± 0.013
- pre-steady-state target cleavage rate [2]: 0.0119 ± 0.0026

Sequence: UCCUGGUACAGCAACCAUAGUAUUUAGUUA
- pre-steady-state target cleavage rate [1]: 0.286 ± 0.042
- pre-steady-state target cleavage rate [2]: 0.00442 ± 0.0027

Sequence: UCCUGGAACAGCUUGAUAGUAUUUAGUUA
- pre-steady-state target cleavage rate [1]: 0.11 ± 0.013
- pre-steady-state target cleavage rate [2]: 0.00612 ± 0.0022

Sequence: UCCUGGAUGUCGAAGCAUAGUAUUUAGUUUA
- pre-steady-state target cleavage rate [1]: 0.0244 ± 0.0042
- pre-steady-state target cleavage rate [2]: 0.00589 ± 0.0023

Sequence: UCCUGGAUCAGCUUCAUAGUAUUUAGUUA
- pre-steady-state target cleavage rate [1]: 0.235 ± 0.012
- pre-steady-state target cleavage rate [2]: 0.00548 ± 0.0028

Sequence: UCCUCCUAGAGCAUGCAUAGUAUUUAGUUA
- pre-steady-state target cleavage rate [1]: 0.2 ± 0.019
- pre-steady-state target cleavage rate [2]: 0.00564 ± 0.0018

Sequence: UCCUGGAUGUCGUUGCAUAGUAUUUAGUCUA
- pre-steady-state target cleavage rate [1]: 0.013 ± 0.0062
- pre-steady-state target cleavage rate [2]: 0.00433 ± 0.0036

Sequence: UCCUGGAUGUCGAAGCAUAGUAUUUAGUUG [g2:g16:cont:t1G]
- pre-steady-state target cleavage rate [1]: 0.0225 ± 0.0063
- pre-steady-state target cleavage rate [2]: 0.00543 ± 0.0019

Sequence: UCCUGGUACAGCUUGCAAUCUAUUUAGUUA
- pre-steady-state target cleavage rate [1]: 0.0377 ± 0.013
- pre-steady-state target cleavage rate [2]: 0.00455 ± 0.0036

Sequence: UCCUGGUACAGCUUGCAUAGUAUUUAGUUUA
- pre-steady-state target cleavage rate [1]: 0.375 ± 0.028
- pre-steady-state target cleavage rate [2]: 0.0152 ± 0.005

Sequence: UCCUGGAUGUCCUUGCAUAGUUAUUUAGUUA
- pre-steady-state target cleavage rate [1]: 0.0103 ± 0.0056
- pre-steady-state target cleavage rate [2]: 0.00393 ± 0.0027

Sequence: UCCUGGAUGUCGAUGCUUAGUAUUUAGUUA
- pre-steady-state target cleavage rate [1]: 0.019 ± 0.0053
- pre-steady-state target cleavage rate [2]: 0.00602 ± 0.0019

Sequence: UCCUGGAUGUCGAUGCAUAGUAUUAAGUUA
- pre-steady-state target cleavage rate [1]: 0.122 ± 0.017
- pre-steady-state target cleavage rate [2]: 0.0035 ± 0.0025

Sequence: UCCUGGAUGUCGUUGCAAAGUAUUUAGUAA
- pre-steady-state target cleavage rate [1]: 0.0183 ± 0.0061
- pre-steady-state target cleavage rate [2]: 0.00357 ± 0.0021

Sequence: UCCUGGAUCAGCAUGGAUAGUAUUUAGUUA
- pre-steady-state target cleavage rate [1]: 0.19 ± 0.0097
- pre-steady-state target cleavage rate [2]: 0.0106 ± 0.0024

Sequence: UCCUGGAUGAGCUUGCAUAGUUUUUUGUUA
- pre-steady-state target cleavage rate [1]: 0.0139 ± 0.0061
- pre-steady-state target cleavage rate [2]: 0.00346 ± 0.003
